Experimental data published in PubChem BioAssay AID504334 (NMMLSC, 2011).
Values without a mark were called inactive.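 How the source made its calls: active means response relative to DMSO over 150%; inconclusive means yeast strain with under 70 recorded events; inactive means the rest.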

Assay: AGP1-GFP expression modulators, hit retest, confirmation, cell-based, flow cytometry, S. cerevisiae, cherry pick set 3 (AID 504334);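 further: median GFP fluorescence per well by flow cytometry over the all cells gate; ratio of sample to mean DMSO control signal so DMSO = 100% not 0%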
Settings: S. cerevisiae AGP1-GFP strain, 3 h, at 10 µM, hits give high values

Row | SMILES | percent response vs DMSO
1 | CCN1CCN(c2ncnc3ccc(Br)cc23)CC1 | 99.8%
2 | Cc1ccc2c(c1N)C(=O)c1ccccc1C2=O | 105%
3 | CN1CCN(c2ncnc3ccc(Br)cc23)CC1 | 103%
4 | CN(C)C(=O)Oc1ccc(Cl)c2cccnc12 | 93.4%
5 | C/C(O)=C(\C#N)C(=O)Nc1cc(Br)ccc1Br | 100%
6 | CN(C)C(=O)Oc1ccnc2cc(Cl)ccc12 | 104%
